This experiment is described as follows: growth inhibitors of anaerobic choline-fed gram-negatives, minimal medium, absorbance (AID 1963822). The settings on record: Gram-negative bacterium anaerobic choline minimal medium.
The mark [1] stands for this setting: measured here: choline growth z-score, timepoint 1, stronger effect = lower value.

Molecules are shown by their SMILES. About 90 (0.2%) of roughly 55,000 compounds were called active. How the calls were made is not given here. For the sample, actives were picked, then their nearest neighbours and some compounds at random.

In the case of `COc1cccc(-n2ccnc2SCc2nc(-c3ccccc3)no2)c1`, the z-score (stronger effect = lower value) was 0.5 (inactive) and the z-score under setting [1] was 0.33.
The like results for `CCc1ccc(-c2ccc(=O)[nH]n2)cc1S(=O)(=O)N1CCOCC1` were, in that order, -0.21 (inactive) and -0.65.
The matching figures for `COc1ccc(NC(=O)c2cccc(-c3nc(-c4ccc(F)cc4)no3)c2)cc1OC`: -1 (inactive) and -0.62.
The like results for `Cc1ccc(C2C3=C(CCCC3=O)Nc3ccccc3N2C(=O)c2ccccc2)cc1` (configuration not stated) were, in that order, -0.78 (inactive) and 0.3.
Consider `CCn1nc(C)c(CCN(C)C(=O)NCC2CCCO2)c1C` (configuration not stated), for which the z-score runs as follows: (stronger effect = lower value) -1.05 (inactive); under setting [1], -1.68.
The matching figures for `O=C1CN(Cc2ccccc2Cl)S(=O)(=O)c2ccccc2N1Cc1cccc(F)c1`: 0.04 (inactive) and 0.04.
The like results for `CC(C)(C)c1ccc(S(=O)(=O)NCc2nc(N)n(S(=O)(=O)c3ccc(C(C)(C)C)cc3)n2)cc1` were, in that order, -0.11 (inactive) and 0.06.
The like results for `Cc1ccc(-c2noc(CCn3nc(-c4ccc5c(c4)OCO5)ccc3=O)n2)cc1` were, in that order, 1.77 (inactive) and 1.44.
As to `O=C(c1cc2cc(Cl)ccc2[nH]1)N1CCCN(c2ccc(=O)n(-c3ccccc3)n2)CC1`, the z-score runs as follows: (stronger effect = lower value) -1.08 (inactive); under setting [1], -1.54.
Regarding `COc1ccc2cc3c(nc2c1)N(C(=O)c1ccc(OC)c(OC)c1)CC3`, the z-score by setting is: (stronger effect = lower value) 0.77 (inactive); under setting [1], 0.04.
The matching figures for `CCCCOc1ccccc1C1CC(=O)Nc2c1c(C)nn2-c1ccc2nncn2n1` (configuration not stated): 0.78 (inactive) and 0.83.
The like results for `O=C(Nc1ccccc1F)C1CC(=O)N(CCc2c[nH]c3ccc(F)cc23)C1` (configuration not stated) were, in that order, -0.07 (inactive) and 0.17.
The matching figures for `Cc1nc(Nc2ccccc2)nc2c1C(=O)CC(C)C2` (configuration not stated): 0.7 (inactive) and 0.46.
As for `CCOC(=O)c1cnc2c(-c3ccccc3)c(COc3ccccc3)nn2c1N`, the z-score reads like this: (stronger effect = lower value) -0.05 (inactive); under setting [1], -0.12.
The like results for `O=C(NCc1ccc(Cl)cc1)c1ccc(-n2nnc3cccnc32)cc1` were, in that order, 0.42 (inactive) and 0.46.
The like results for `O=S(=O)(Nc1ccc(F)cc1)c1cc(-c2noc(C3CC3)n2)cs1` were, in that order, 0.08 (inactive) and -0.4.
The like results for `COCc1cc(C)nc2sc3c(c12)NC(C)N(c1ccc(C)cc1)C3=O` (configuration not stated) were, in that order, -0.14 (inactive) and -1.91.
In the case of `CCN1C(=O)c2ccccc2Sc2cc(-c3noc(-c4ccc5c(c4)OCO5)n3)ccc21`, the z-score was 0.5 (inactive) (stronger effect = lower value) and 0.22 under setting [1].
Take `Cc1nc(-c2csc(S(=O)(=O)NCc3ccccc3Cl)c2)sc1C`: the z-score is, setting by setting: (stronger effect = lower value) -0.96 (inactive); under setting [1], -0.18.
The like results for `O=C(CN1C(=O)CSc2ccc(S(=O)(=O)N3CCCC3)cc21)Nc1cccnc1` were, in that order, 0.64 (inactive) and 0.19.
The matching figures for `CCOc1ccc(N(Cc2nc3nc(C)cc(C)n3n2)C(=O)CC(C)C)cc1`: -0.89 (inactive) and -1.11.
The like results for `COc1cccc(NC(=O)c2ccc(-n3nc(N4CCCC4)ccc3=O)cc2)c1` were, in that order, -0.3 (inactive) and -0.77.
With `COc1ccc(NS(=O)(=O)c2cc(-c3nc(-c4ccccc4)no3)sc2C)cc1OC`, the z-score was 0.43 (inactive) (stronger effect = lower value) and -0.06 under setting [1].
Take `Cc1cc(C)n(CCc2nc(-c3ccc(Cl)cc3)no2)n1`: the z-score reads like this: (stronger effect = lower value) -0.52 (inactive); under setting [1], -1.19.
The matching figures for `O=C(Cn1c(=O)c(=O)n(Cc2ccncc2)c2ncccc21)NCCN1CCCCC1`: 1.65 (inactive) and 0.64.
The matching figures for `COc1ccc(NC(=O)c2ccc(-c3nc(-c4ccccc4)no3)cc2)cc1`: -1.61 (inactive) and -1.39.
The like results for `CN(C)C(=O)c1cc2c(s1)CCC(C(=O)N(C)C)C2` (configuration not stated) were, in that order, 0.34 (inactive) and 0.33.
For `COCC(=O)Nc1ccc(-c2nc3ccccc3s2)cc1`, the z-score reads like this: (stronger effect = lower value) -0.9 (inactive); under setting [1], -0.43.
The like results for `CCCC(=O)Nc1cccc(OCc2cc(=O)n3ccccc3n2)c1` were, in that order, 0.39 (inactive) and 0.6.
The matching figures for `COc1ccc(-c2noc(-c3ccc[nH]c3=O)n2)cc1OC`: 1.32 (inactive) and 1.18.
The like results for `CCN(CCCNC(=O)C1CCCN(C(=O)c2cccc(Cl)c2)C1)c1ccccc1` (configuration not stated) were, in that order, -1 (inactive) and -1.29.
Regarding `O=C(NC1CCCCC1)c1ccc(Cl)c(-n2nnc3cccnc32)c1`, the z-score (stronger effect = lower value) was 0.14 (inactive) and the z-score under setting [1] came out at 0.44.
Take `O=C(NCc1ccc2c(c1)OCO2)c1ccc(-c2noc(C3CC3)n2)cc1`: the z-score was 0.36 (inactive) (stronger effect = lower value) and 0.22 under setting [1].
As to `O=S(=O)(c1ccc2c(c1)CCCC2)N1CCC2(CC1)Nc1cc(F)ccc1-n1cccc12`, the z-score (stronger effect = lower value) is -0.8 (inactive) and the z-score under setting [1] is -0.36.
The like results for `O=C(Cc1csc(NC(=O)Nc2ccc(Cl)cc2)n1)Nc1cccc(Cl)c1` were, in that order, -2.04 (active) and -1.2.
The like results for `COc1ccc(NC(=O)C2CCN(C(=O)c3ccc(-c4noc(C)n4)cc3)CC2)cc1OC` were, in that order, 0.58 (inactive) and -0.71.
For `CC(C)CSc1nn(C)c2nc3c(c(=O)n12)C(C)(C)Cc1ccccc1-3`, the z-score is 0.12 (inactive) (stronger effect = lower value) and -0.98 under setting [1].
The matching figures for `COc1ccc(NC(=O)N2CCN(C)c3ncccc32)cc1`: -0.52 (inactive) and -1.12.
The like results for `COC(=O)c1cnc(N(C)C2CCCCC2)c2ccccc12` were, in that order, 0.22 (inactive) and -0.03.
The like results for `O=S(=O)(Cc1ccccc1)N1CCCC1c1ccc(Cl)cc1` (configuration not stated) were, in that order, -0.27 (inactive) and -0.13.
Turning to `Cc1ccc2c(Cl)c(C(=O)Nc3onc4c3CCCC4)sc2c1`, the z-score (stronger effect = lower value) is 0.44 (inactive) and the z-score under setting [1] is 0.27.
The matching figures for `CCC(=O)Nc1nc2cc(NC(=O)Nc3cccc(Cl)c3)ccc2s1`: 0 (inactive) and -0.84.
The matching figures for `Cc1csc2ncc(C(=O)N3CCCCCC3)c(=O)n12`: -0.29 (inactive) and -0.07.
For `Cn1c(=O)n(C)c2cc(CNCC(O)c3ccccc3)ccc21` (configuration not stated), the z-score runs as follows: (stronger effect = lower value) -0.37 (inactive); under setting [1], -0.32.
The matching figures for `COc1ccc2nc(-n3nc(C)c4c3NC(=O)CC4c3ccsc3)sc2c1` (configuration not stated): -2.13 (active) and -0.51.
The matching figures for `CCC(Sc1nnc(-c2ccccc2NC(C)=O)c(=O)[nH]1)C(=O)Nc1c(C)cc(C)cc1C` (configuration not stated): 0.57 (inactive) and -0.51.
The like results for `Cn1c(=O)n(-c2ccc(F)cc2)c2nc(-c3cccc(F)c3)nc(C(N)=O)c21` were, in that order, -0.47 (inactive) and 0.68.
With `Cc1cc(C)c2nc(C)cc(C(=O)NC3CC3)c2c1`, the z-score runs as follows: (stronger effect = lower value) 1.05 (inactive); under setting [1], 0.53.
The like results for `Cc1nn(-c2ccccc2)c2sc(C(=O)N3CCN(c4cccc(Cl)c4)CC3)cc12` were, in that order, 0.97 (inactive) and 1.5.
The matching figures for `CN(CCCNC(=O)c1c2c(nc3ccccc13)C(=O)N(C1CCCCC1)C2)c1ccccc1`: -0.07 (inactive) and -1.59.
The like results for `O=C(Nc1ccc(Br)cc1F)N1CCN(c2cc(-c3ccccc3)ncn2)CC1` were, in that order, -1.08 (inactive) and -1.03.
